Data on 28 molecules can be found in PubChem BioAssay (Tox21).

A short description of assay [1]: qHTS assay to identify small molecule antagonists of the thyroid receptor (TR) signaling pathway (AID 743065). Note: series mostly up to about 70 µM; nearly all actives have a fitted effect of over 55% in size. The method, boiled down: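 GH3.TRE-Luc rat pituitary cells carrying two TR response elements driving luciferase were plated for 4 h, given compound plus 1 nM T3 (final), and incubated 23.5 h at 37 C. ONE-Glo luminescence measured reporter inhibition; CellTiter-Fluor fluorescence tracked cytotoxicity.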

In assay [2] the test system is thyroid hormone receptor (rat, GH3 cells). In words: qHTS assay to identify small molecule agonists of the thyroid receptor (TR) signaling pathway (AID 743066; calls by dose curve).
In assay [3] the target is Estrogen receptor (Homo sapiens) (UniProt P03372). Put plainly: qHTS assay to identify small molecule antagonists of the estrogen receptor alpha (ER-alpha) signaling pathway (AID 743069; active = well fitted curve in the direction sought with a large enough effect in the signal ratio in the repeat runs, not every such curve was filed as active; the % refers to the signal ratio). The essentials: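 HEK293 cells stably carrying an ER-alpha-UAS-bla beta-lactamase reporter were pre-cultured overnight in 2% charcoal-stripped FBS medium. Test compounds in DMSO were added together with 17beta-estradiol for 18 hr at 37C. Read-out was fluorescence after 2 hr with LiveBLAzer B/G FRET substrate at room temperature.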

Assay [4] in a line: qHTS assay to identify small molecule antagonists of the estrogen receptor alpha (ER-alpha) signaling pathway - cell viability counter screen (AID 743074; calls by dose curve; note: nearly all actives have a fitted effect of over 45% in size).
For assay [5], the target named is Estrogen receptor (Homo sapiens) (UniProt P03372). In words: qHTS assay to identify small molecule agonists of the estrogen receptor alpha (ER-alpha) signaling pathway (AID 743075; calls by dose curve).
Assay [6] has the same target. Put plainly: qHTS assay to identify small molecule agonists of the estrogen receptor alpha (ER-alpha) signaling pathway using the BG1 cell line (AID 743079). Note: nearly all actives have a fitted effect of over 20% in size. Note: potency is the fitted concentration of half-maximal effect.
Assay [7] in a line: qHTS assay to identify small molecule antagonists of the estrogen receptor alpha (ER-alpha) signaling pathway using the BG1 cell line (AID 743080; calls by dose curve;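 note: BG1 cells stimulated with 17beta-estradiol alongside compound; nearly all actives have a fitted effect of over 25% in size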; note: potency is the fitted concentration of half-maximal effect). The method, boiled down:
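After 5 days in phenol-red-free 10% charcoal-stripped FBS medium, BG1-Luc-4E2 cells were seeded, left 24 h at 37 C, co-treated with compounds and 17beta-estradiol for 21.5 h, then assayed for viability and luciferase.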

Assay [8] in a line: qHTS assay to identify small molecule antagonists of the estrogen receptor alpha (ER-alpha) signaling pathway using the BG1 cell line - cell viability counter screen (AID 743081).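 Note: compound given together with 17beta-estradiol as the ER stimulus; series mostly up to about 70 µM; nearly all actives have a fitted effect of over 45% in size.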
The next assay addresses Aromatase (Homo sapiens) (UniProt P11511). In words: qHTS assay to identify aromatase inhibitors (AID 743083). Note: series mostly up to about 70 µM; nearly all actives have a fitted effect of over 55% in size.
Assay [9] can be described thus: qHTS assay to identify aromatase inhibitors - cell viability counter screen (AID 743084).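 Note: cells stimulated with testosterone during compound exposure; nearly all actives have a fitted effect of over 55% in size.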

Each structure is given as a SMILES string. Inconclusive results are not listed. The source made the active and inactive calls. Unless noted, calls come from the whole dose curve; as a rule, active = well fitted curve in the direction sought with a large enough effect in the repeat runs; inconclusive = weak or mixed curves; inactive = no such curve, though single readings can be large; an effect the other way counts as inactive or inconclusive. Non-standard residues stand in square brackets, D forms with d. Residues, ends and D or L forms follow the SMILES beside them. *: point of attachment. Sta = CC(C)C[C@H](N)[C@@H](O)CC(=O)O; Isovaleryl = CC(C)CC(=O)*

Sequence of Aromatase (Homo sapiens) (P11511 whole entry, looked up): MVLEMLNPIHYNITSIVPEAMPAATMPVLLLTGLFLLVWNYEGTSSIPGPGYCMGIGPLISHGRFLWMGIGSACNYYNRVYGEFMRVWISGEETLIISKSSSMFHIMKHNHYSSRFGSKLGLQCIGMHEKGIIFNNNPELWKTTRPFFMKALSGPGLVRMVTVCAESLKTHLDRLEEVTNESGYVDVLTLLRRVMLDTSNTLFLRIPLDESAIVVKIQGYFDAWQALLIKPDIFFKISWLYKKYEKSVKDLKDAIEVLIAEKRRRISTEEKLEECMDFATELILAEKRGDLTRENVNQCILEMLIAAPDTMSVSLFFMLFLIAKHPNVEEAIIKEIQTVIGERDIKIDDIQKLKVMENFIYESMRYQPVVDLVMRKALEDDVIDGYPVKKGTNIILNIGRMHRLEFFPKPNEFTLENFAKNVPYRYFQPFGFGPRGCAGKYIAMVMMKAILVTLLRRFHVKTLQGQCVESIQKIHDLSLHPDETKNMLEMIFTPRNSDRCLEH
Sequence of Estrogen receptor (Homo sapiens) (P03372 whole entry, looked up): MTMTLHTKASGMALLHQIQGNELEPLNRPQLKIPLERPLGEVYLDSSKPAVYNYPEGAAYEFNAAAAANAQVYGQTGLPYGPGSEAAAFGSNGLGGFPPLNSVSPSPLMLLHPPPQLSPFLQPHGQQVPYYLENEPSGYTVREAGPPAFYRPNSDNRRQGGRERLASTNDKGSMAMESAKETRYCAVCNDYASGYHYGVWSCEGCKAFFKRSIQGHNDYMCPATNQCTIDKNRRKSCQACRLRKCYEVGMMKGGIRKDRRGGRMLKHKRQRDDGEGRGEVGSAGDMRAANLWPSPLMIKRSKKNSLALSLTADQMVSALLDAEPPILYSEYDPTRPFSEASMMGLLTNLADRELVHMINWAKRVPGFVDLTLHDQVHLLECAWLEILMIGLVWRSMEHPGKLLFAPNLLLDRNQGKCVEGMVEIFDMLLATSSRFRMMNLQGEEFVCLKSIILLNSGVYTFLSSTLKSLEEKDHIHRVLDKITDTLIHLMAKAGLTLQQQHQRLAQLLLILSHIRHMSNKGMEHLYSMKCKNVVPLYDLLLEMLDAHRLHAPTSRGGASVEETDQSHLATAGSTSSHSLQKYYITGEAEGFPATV

Take `C=CCCCCCCCCOC(C)=O`: the Potency result in assay [1], in assay [2], in assay [4], in assay [5], in [6] and in [7] was “inactive” in each case. Also, in the assay with Aromatase (Homo sapiens), the Potency result was “inactive”. The molecule was classed as inactive in assay [3], in [8] and in assay [9].
Take `CC(C)(C)OC(=O)c1ccccc1C(=O)O`: the Potency result in assay [1], in assay [2], in assay [4], in [5], in [6] and in assay [7] was “inactive” throughout. In addition, the Potency entry with Aromatase (Homo sapiens) is “inactive”. Also, the molecule was classed as inactive in assay [8] and in assay [9].
For the molecule `Cc1ccccc1OCC(=O)O`, the Potency entry in [1], in assay [2], in assay [4], in assay [5], in assay [6] and in [7] was “inactive” each time. The Potency entry in the assay with Aromatase (Homo sapiens) was “inactive”. Also, the call in [3], in assay [8] and in [9] was inactive.
Take `NNC(=O)CCCCC(=O)NN`: the Potency entry in assay [1], in assay [2], in assay [4], in assay [5], in assay [6] and in [7] was “inactive” throughout. Further, the Potency result in the assay with Aromatase (Homo sapiens) was “inactive”. The result in assay [3] and in assay [9] was inactive.
On to `CC(C)(C)C(=O)CCc1ccc(Cl)cc1`, for which the Potency entry in assay [1], in assay [2], in assay [4], in assay [5], in [6] and in assay [7] was “inactive” in each case. For the same molecule, in the assay with Aromatase (Homo sapiens), the Potency entry was “inactive”. Further, the call in assay [3], in assay [8] and in [9] was inactive.
As for `Nc1nc(Cl)cc(Cl)n1`, the Potency entry (in assay [1]; in assay [2]; in assay [5]; in [6]; in [7]; with Aromatase (Homo sapiens)) was “inactive” in each case. The molecule was called inactive in [3], in assay [8] and in assay [9].
With `CC(C)CC(O)Cc1ccccc1` (stereo unspecified), the Potency entry (in assay [1]; in [2]; in assay [4]; in assay [5]; in [7]; with Aromatase (Homo sapiens)) was “inactive” each time. Further, the outcome in [3] and in [8] was inactive.
`CC(=O)SCC(CC(=O)c1ccc(C)cc1)C(=O)O` (stereo unspecified): the Potency entry in assay [1], in [2], in assay [4], in assay [5], in assay [6] and in assay [7] was “inactive” throughout. In addition, the Potency entry in the assay with Aromatase (Homo sapiens) was “inactive”. Moreover, the molecule was called inactive in [3], in assay [8] and in [9].
Consider `N#CC1(N)CCCCC1`, for which the Potency entry in assay [1], in assay [2], in assay [4], in assay [5], in assay [6] and in [7] was “inactive” in each case. In the assay with Aromatase (Homo sapiens), the Potency result was “inactive”. The outcome in [8] was inactive.
Regarding `COCCCOc1cc(C[C@@H](C[C@H](N)[C@@H](O)C[C@H](C(=O)NCC(C)(C)C(N)=O)C(C)C)C(C)C)ccc1OC`, the Potency result (in assay [1]; in assay [2]; in assay [5]; in assay [6]; in assay [7]; with Aromatase (Homo sapiens)) was “inactive” in each case. The result in [3], in assay [8] and in [9] was inactive.
With `CCc1ccc(CC)cc1`, the Potency result in assay [1], in assay [2], in assay [4], in assay [5], in [6] and in assay [7] was “inactive” in each case. Besides, the Potency entry in the assay with Aromatase (Homo sapiens) was “inactive”. The call in assay [8] was inactive.
In the case of `CCCCCCCCCCCBr`, the Potency entry in [1], in [2], in [4], in [5], in assay [6] and in assay [7] was “inactive” each time. In addition, the Potency result in the assay with Aromatase (Homo sapiens) is “inactive”. Besides, the outcome in assay [3], in assay [8] and in assay [9] was inactive.
On to `CCOC(=O)CC(C(C)=O)C(C)=O`, for which the Potency result in [1], in assay [2], in [4], in [5], in assay [6] and in [7] was “inactive” in each case. The Potency result in the assay with Aromatase (Homo sapiens) was “inactive”. The molecule was called inactive in assay [3], in assay [8] and in assay [9].
Regarding `C=CCCCCCCCCCCCCCC`, the Potency result in [1], in assay [2], in [4], in assay [5], in assay [6] and in assay [7] was “inactive” throughout. For the same molecule, the Potency entry with Aromatase (Homo sapiens) was “inactive”. The outcome in assay [3], in assay [8] and in [9] was inactive.
Regarding `CCC(C)c1nccnc1OC` (stereo unspecified), the Potency entry in assay [1], in assay [2], in [4], in [5], in assay [6] and in assay [7] was “inactive” throughout. The Potency result in the assay with Aromatase (Homo sapiens) was “inactive”. For the same molecule, the molecule was classed as inactive in assay [3], in [8] and in assay [9].
On to `O=S(=O)(O)c1ccc(Cl)cc1`, for which the Potency result in assay [1], in assay [2], in assay [4], in assay [5], in [6] and in [7] was “inactive” in each case. The Potency result with Aromatase (Homo sapiens) was “inactive”. Moreover, the call in assay [3], in assay [8] and in assay [9] was inactive.
Consider `Clc1cc(Cl)c(Cl)c(Cl)c1Cl`, for which the Potency result in assay [1], in assay [2], in assay [4], in assay [5], in assay [6] and in assay [7] was “inactive” in each case. Moreover, the Potency entry with Aromatase (Homo sapiens) is “inactive”. The outcome in [8] and in [9] was inactive.
Take `CCO[Si](CC(C)C)(OCC)OCC`: the Potency result in [1], in assay [2], in [4], in assay [5], in assay [6] and in assay [7] was “inactive” each time. Moreover, in the assay with Aromatase (Homo sapiens), the Potency entry is “inactive”. Further, the result in assay [8] was inactive.
Consider `CNC(C)=O`, for which the Potency result in assay [1], in assay [2], in assay [4], in assay [5], in assay [6] and in assay [7] was “inactive” each time. In the assay with Aromatase (Homo sapiens), the Potency result is “inactive”. The call in assay [3], in assay [8] and in [9] was inactive.
Consider `Cc1cc(O)c(Cl)cc1C`, for which the Potency result in assay [1], in [2], in assay [4], in assay [5], in assay [6] and in assay [7] was “inactive” each time. The Potency entry in the assay with Aromatase (Homo sapiens) was “inactive”. The outcome in [3], in assay [8] and in assay [9] was inactive.
Take `NCC1CCC(C(=O)Oc2ccc(CCC(=O)O)cc2)CC1` (stereo unspecified): the Potency entry in assay [1], in assay [2], in assay [4] and in [5] was “inactive” each time. For the same molecule, the call in assay [3], in [8] and in assay [9] was inactive. For the same molecule, in assay [7], the Potency is 26.6 µM (active).
Regarding `CCCC(=O)C(CC)Sc1ccoc1C` (stereo unspecified), the Potency entry (in assay [2]; in assay [4]; in assay [5]; in assay [6]; in [7]; with Aromatase (Homo sapiens)) was “inactive” throughout. In addition, the molecule was classed as inactive in assay [3], in assay [8] and in [9].
For the molecule `CC(C)CC(=O)N[C@H](C(=O)N[C@H](C(=O)N[C@@H](CC(C)C)[C@@H](O)CC(=O)N[C@@H](C)C(=O)N[C@@H](CC(C)C)[C@@H](O)CC(=O)O)C(C)C)C(C)C` (Isovaleryl-VV[Sta]A[Sta]-OH), the Potency entry (in assay [1]; in assay [2]; in assay [4]; in the assay with Aromatase (Homo sapiens)) was “inactive” throughout. The call in [8] and in assay [9] was inactive.
For the molecule `CNCCc1ccccn1`, the Potency entry (in assay [1]; in [2]; in assay [4]; with Aromatase (Homo sapiens)) was “inactive” throughout. Further, the call in assay [8] and in assay [9] was inactive.
For the molecule `COC(=O)c1c(C)cc(O)c(C)c1O`, the Potency entry (in assay [1]; in assay [4]; in assay [7]; in the assay with Aromatase (Homo sapiens)) was “inactive” each time. Further, the Potency in assay [6] was 68.6 µM (active). The molecule was classed as inactive in [8] and in assay [9].
Consider `CC(=O)c1c(C)cc(C(C)(C)C)cc1C`, for which the Potency result (in [1]; in assay [2]; in assay [4]; with Aromatase (Homo sapiens)) was “inactive” each time. The outcome in [8] and in [9] was inactive.
For `C=CCON/C(CCC)=C1\C(=O)CC(C)(C)C(C(=O)OC)=C1O`, the Potency entry (in assay [1]; in [2]; in [4]; in the assay with Aromatase (Homo sapiens)) was “inactive” throughout. Further, the outcome in assay [8] and in assay [9] was inactive.
For the molecule `C=CCN1CCc2nc(N)sc2CC1`, the Potency entry (in [1]; in assay [2]; in assay [4]; in the assay with Aromatase (Homo sapiens)) was “inactive” in each case. The molecule was classed as inactive in [8] and in assay [9].
